# Results reported in PubChem BioAssay AID2732 (Emory University Molecular Libraries Screening Center, 2010).
# Screen size: about 220,000 compounds; about 8,200 (3.7%) were called active. The sample as a whole holds a higher share of actives than the screen did. A number with no mark means an inactive call.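 How the source made its calls: active means compounds that reduced the stress-induced luciferase reporter signal by more than about 70% of percent inhibition (limit read from the data); inactive means the rest.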
# Test: inhibitors of CHOP promoter induction, primary screen, cell-based, unfolded protein response, luciferase reporter (AID 2732);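 further: 0% = tunicamycin plus vehicle and 100% = wells without tunicamycin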
# Conditions: CHO-K1 CHOP-promoter luciferase, tunicamycin-induced, 15-18 h; at 10 µM; stronger effect = higher value
row,Compound,inhibition
1,Cc1ccc(Nc2ccc(C(N)=O)cc2[N+](=O)[O-])cc1,21.8%
2,CCCCNC(=O)CCn1c(=O)c2ccccc2n(Cc2cc(C)ccc2C)c1=O,86.5% (active)
3,Cc1cc(C)c2[nH]c(=O)c(C(c3nnnn3Cc3ccc4c(c3)OCO4)N3CCCC3)cc2c1 (stereo unspecified),-5.25%
4,Cc1ccc(-c2noc(CSc3nnnn3-c3ccccc3)n2)cc1,70.7% (active)
5,CCn1c(=O)c2cc(C(=O)Nc3cccc(C(C)=O)c3)sc2c2ccccc21,-10.2%
6,C/C=C(/C)C(=O)OC1Cc2c(ccc3ccc(=O)oc23)OC1(C)C (stereo unspecified),74.3% (active)
7,Cc1ccc(OCC(O)CN2CCN(CC(O)COc3ccc(C)cc3Cl)CC2)c(Cl)c1 (stereo unspecified),93.5% (active)
8,CC(=O)c1ccc2c(c1)OCCOCCOc1ccc(C(C)=O)cc1OCCOCCO2,1.66%
9,O=C1C=C(c2ccc(Cl)cc2)C(=O)N1Nc1ccccc1,108% (active)
10,C=CCNC(=S)NNC(=O)c1cc(Cl)ccc1OC,-7.01%
11,O=C(N/N=C/C=C/c1ccccc1)C1CC1(c1ccccc1)c1ccccc1 (stereo unspecified),82.4% (active)
12,O=C(C(Cl)Cl)N1CCN(c2ccccn2)CC1,23.1%
13,CCc1c(C)nc(N2CCN(Cc3ccccc3)CC2)[nH]c1=O,80% (active)
14,CCCCCCNS(=O)(=O)c1ccccc1Br,16.4%
15,O=C(Nc1cccc2c1N(C(=O)c1ccco1)CCC2)c1ccco1,-8%
16,CCOC(=O)c1ccc(NC(=O)Cn2cnc3cc(C)c(C)cc32)cc1,55.6%
17,Cc1ccc(OS(=O)(=O)c2ccc(-c3csc(C)n3)s2)c(C)c1,22.5%
18,O=C(O)c1ccc(/C=N/Nc2nc(N3CCCCC3)nc(N3CCCCC3)n2)cc1,5.9%
19,CCCN(CCC)S(=O)(=O)c1ccc(C(=O)NNC(=O)c2cc(OC)c(OC)c(OC)c2)cc1,2.06%
20,Cc1ccc(Cc2nc(-c3cccc(C)c3)no2)cc1,83.2% (active)
21,Cc1ccc(-c2csc(SCC(=O)Nc3cc(C)on3)n2)cc1,32.5%
22,CC1(C)CC(N2CCN(C(c3ccccc3)c3ccccc3)CC2)=CC(=[N+]2CCCCC2)C1,65.3%
23,COc1cc(C)c(Cl)cc1S(=O)(=O)n1ccnc1,14.6%
24,Cc1cc2nc3c(=O)n(Cc4ccccc4)c(=O)[nH]c3nc2cc1N,3.92%

row,Compound,inhibition
1,COC(=O)c1sc(C(F)(F)F)c(-c2ccccc2)c1S(=O)(=O)N(C)C,21.3%
2,Cc1ccc(N2NC(=O)/C(=C/C=C/c3ccco3)C2=O)cc1C,5.23%
3,CC/C=C/C(=O)N1CC2(CC(c3cccc(NC(=O)CC)c3)=NO2)C[C@H]1C(N)=O (stereo partly specified),-5.15%
4,O=C(NCc1ccc(F)cc1)C1CCC(CNc2c(N3CCOCC3)c(=O)c2=O)CC1 (stereo unspecified),-4.35%
5,Cc1ccc2cc(/C=N/NC(=O)[C@@H]3CCCN3)c(Cl)nc2c1,13.2%
6,O=c1c2ccccc2c(-c2ccc(F)cc2)nn1-c1ccc(C(F)(F)F)cc1,75.1% (active)
7,O=C(NC1CC1)C1=C[C@H](c2c[nH]c3ccccc23)C[C@H](OCc2ccc(CO)cc2)O1,0.14%
8,Cc1ccc(Oc2nc(-c3ccccn3)nc3ccccc23)cc1,-40.5%
9,CCCC(=O)Nc1ccc2c(c1)nc(CCNC(=O)c1ccco1)n2C,-14.7%
10,CCN(CC)CCCNC(=O)CCc1ccccc1,0.68%
11,CN(C(=O)Nc1ccc(Cl)cc1)n1cnc2ccccc2c1=O,20.1%
12,CCOC(=O)C1=C(CN2CCc3ccccc32)NC(=O)NC1c1ccc(Cl)cc1 (stereo unspecified),85.1% (active)
13,CC1CC(NC(=O)/C(C#N)=C/c2ccc[nH]2)CC(C)(C)C1 (stereo unspecified),-0.59%
14,CCCc1nc(-c2ccccc2O)n(-c2ccccc2)n1,40.5%
15,Cc1nc(-c2ccc(Cl)cc2)sc1C1(C)CC(c2ccccc2F)=NO1 (stereo unspecified),-3.45%
16,O=C(CN1CCCCCC1)Nc1ccc(Br)cc1Br,84.9% (active)
17,O=S(=O)(Nc1ccc(OC(F)(F)F)cc1)c1cccc2nonc12,-2.82%
18,CSCC[C@H](NC(=O)CCCn1nnc2ccccc2c1=O)C(=O)O,4.06%
19,Cc1cc(C)nc(Nc2n[nH]c(-c3ccccc3N)n2)n1,-32.3%
20,Brc1ccc2c(c1)[C@H]1OCC[C@H]1[C@@H](c1cccs1)N2,39.4%
21,O=C(c1ccc(CN2CCOCC2)cc1)N1CCN(c2ccccc2F)CC1,-5.7%
22,COc1ccccc1CNC(=O)c1ccc(SC)cc1OC,2.76%
23,Cc1ccc(C(=O)N2CCN(C3CCCCC3)CC2)s1,12.7%
24,CC1(C)CC(=O)C(N=Nc2c(F)cccc2F)=C(O)C1,7.79%

row,Compound,inhibition
1,COC(=O)c1cc(N2CCNCC2)nc2ccccc12,19.8%
2,COc1cccc(OC)c1C(=O)Nc1ccc(N2CCCCC2)cc1,15.2%
3,COc1ccc(F)cc1S(=O)(=O)N1CCCCC1,10.6%
4,CCOC(=O)COc1nc(C)cc(C(F)(F)F)c1C#N,16.9%
5,COC(=O)c1ccc(S(=O)(=O)NCc2ccccc2)n1C,15.6%
6,O=C(NCc1ccccc1)c1ccc(S(=O)(=O)Nc2cccc(C(F)(F)F)c2)cc1,26.6%
7,CC(=O)Nc1cccc(-c2cnc3ccccc3n2)c1,-21.7%
8,COc1cc(OC)nc(S(C)(=O)=O)n1,-18.2%
9,CC(=O)Oc1ccccc1C(=O)Nc1ncc([N+](=O)[O-])s1,72.1% (active)
10,CC1CCN(c2c(NCc3ccc(C(=O)NCc4ccccc4)cc3)c(=O)c2=O)CC1,1.88%
11,COC(=O)C(C)Sc1nc2c(c(=O)n(C)c(=O)n2C)n1Cc1cccc(C)c1 (stereo unspecified),11.8%
12,CCOc1cc(NC(=O)c2ccccn2)c(OCC)cc1NC(=O)c1ccc(OC)cc1,-5.86%
13,CC(O)c1nc2c(c(=O)n(C)c(=O)n2C)n1C (stereo unspecified),10.6%
14,O=C(COc1cc(Cl)c(Cl)cc1Cl)NC(=O)NC1CCCC1,91% (active)
15,CCCCOc1ccc(-c2ncc(C(=O)OCC)c(N)n2)cc1,87.4% (active)
16,C=C(C)CNC(=S)Nc1ccc(S(=O)(=O)Nc2cnc3ccccc3n2)cc1,11.6%
17,N#Cc1ccc(Oc2ccc(C(F)(F)F)cc2NC(=O)c2ccc(F)cc2)cc1,6.42%
18,Cc1cc(C)cc(OCC(=O)Nc2nc3ccc([N+](=O)[O-])cc3s2)c1,89.4% (active)
19,Cc1cc(-c2n[nH]c(=S)n2/N=C/c2ccco2)n[nH]1,-10.9%
20,O=C(N/N=C/c1ccc(OCc2ccccc2)cc1)c1ccc(O)cc1,-37.6%
21,Cc1noc(C)c1C(=O)OCC(=O)N1CCN(S(=O)(=O)c2ccc3ccccc3c2)CC1,4.18%
22,O=C1[C@@H]2C(c3cccnc3)=NO[C@@H]2C(=O)N1c1ccc(Cl)cc1Cl,19.2%
23,N#CNC1=NCN(CCc2ccccc2)CN1,-32.6%
24,O=C(Nc1ccc(Cl)cn1)Nc1cccs1,38.9%

row,Compound,inhibition
1,COc1ccc2c(c1)c1ncn(Cc3ccccn3)c(=O)c1n2C,18.8%
2,CC(=O)N1CCN(CC(=O)Nc2ccc(SC(F)F)cc2)CC1,16.9%
3,O=C(NCC1CCCO1)c1cc(-c2ccccc2)nc2ccccc12 (stereo unspecified),1.14%
4,CC(C)(C)c1ccc(Oc2ccc(N)cc2)cc1,107% (active)
5,C[C@H](NC(=O)c1nc[nH]c1C(=O)N[C@@H](C)C(=O)OC(C)(C)C)C(=O)OC(C)(C)C,1.44%
6,C=CCNC(=S)N1CCc2[nH]c3ccccc3c2C1,0.96%
7,CO/N=C/CC(=O)c1ccc(OC)cc1,-19.6%
8,COc1ccccc1C1C2=C(COC2=O)Nc2cc3c(cc21)OCO3 (stereo unspecified),23.1%
9,CC1=CC2=NC(=O)/C(=C/c3coc4ccccc4c3=O)C(=N)N2O1,10%
10,Cc1nn(Cc2ccc(Cl)c(Cl)c2)c(C)c1NC(=O)c1cc(C2CC2)on1,82.7% (active)
11,O=[N+]([O-])c1ccc(N=Cc2c(O)ccc3ccccc23)cc1,28.1%
12,O=C(NCCc1c[nH]c2ccc(Cl)cc12)c1ccc([N+](=O)[O-])cc1,-3.24%
13,CCOC(=O)CSc1nc(C)c(Oc2ccc(Cl)cc2Cl)c(=O)[nH]1,10.4%
14,Cc1ccc2nc(-c3cccc(Br)c3)cc(C(=O)Nn3cnnc3)c2c1,6.71%
15,C/C(=N\NC(=S)NCc1ccccc1)c1ccc(Cl)cc1,16.1%
16,COc1ccc(CCNCC(O)Cn2ccc3ccccc32)cc1OC (stereo unspecified),7.33%
17,O=C(O)C1=C[C@H](c2cccs2)C[C@H](OCCCCO)O1,-3.52%
18,CCOC(=O)c1cc(C)nc(S(C)(=O)=O)c1C#N,-90.6%
19,Cc1ccc(-n2ncc3c(=O)[nH]cnc32)c(C)c1,31.6%
20,COc1cc(SC)ccc1C(=O)Nc1cc(C)ccn1,37.2%
21,CCN(c1ccc(NC(=O)COC(=O)CCc2nc3ccccc3n2-c2ccccc2)cc1)C(C)C,79% (active)
22,CC1=NNC(=O)C1CC(=O)N/N=C/c1ccncc1 (stereo unspecified),9.24%
23,Cc1cc(CO)nn1-c1ccc([N+](=O)[O-])cc1,7.27%
24,COC(=O)c1ccc(COc2ccc(/C=N/NC(=O)C(=O)Nc3ccc(OC)cc3)cc2OC)o1,17.4%
